Screening results: PubChem BioAssay, National Center for Advancing Translational Sciences (NCATS)
TDP1 cell CPT: qHTS for Inhibitors of human tyrosyl-DNA phosphodiesterase 1 (TDP1): qHTS in cells in presence of CPT. chicken DT40 Tdp1-/-;hTDP1 cells + 20 nM CPT, ATP luminescence, 48 h. Potency, µM (doses to about 46.2 µM), for the others: top-dose activity change, negative = growth inhibition, actives largely listed as inhibitors. 12% of 420,000 active. AID 686979, 2013; note: potency is the fitted concentration of half-maximal effect; nearly all actives have a fitted effect of over 55% in size
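Chicken DT40 Tdp1-/- cells stably complemented with human TDP1 were seeded at 400 cells/well in medium containing 20 nM camptothecin, exposed to pin-transferred compounds, and grown at 37 °C for at least 48 hr. Viability was read as ATP luminescence.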
HT1080 IDH1KD tx: qHTS for induction of synthetic lethality in tumor cells producing 2HG: qHTS for the HT-1080-IDH1KD cell line. Potency, µM (titrated, usually from 46.1 µM), without a hit: top-dose activity, negative = toxicity, hits mostly cytotoxic. 2% of 360,000 active. HT-1080 IDH1 knockdown viability, ATP luminescence, 48 h;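 note: potency is the fitted concentration of half-maximal effect; 0% = DMSO wells and -100% = cell-free medium wells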
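Viability of IDH1-knockdown HT-1080 fibrosarcoma cells was assessed by CellTiter-Glo after 48 h at 37 °C with titrated compound; concentration-effect curves were classified by fit quality and response size.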
IL-1B inflam inh: qHTS for Inhibitors of Inflammasome Signaling: IL-1-beta AlphaLISA Primary Screen | THP-1 LPS/ATP IL-1B secretion, AlphaLISA, 16 h; hits give low values | activity change, % at 57.5 µM | 4.7% of 360,000 active; in the data active = activity change below about -50%; inconclusive = mostly about -30% to -49%
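Secreted IL-1B measured by AlphaLISA bead assay after 16 h compound exposure of THP-1 cells; compounds (final up to 57.5 uM) added 1 h before LPS (250 ng/mL) and ATP (1.25 mM) stimulation; lower signal means less secretion.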
TDP1 cell noCPT: qHTS for Inhibitors of human tyrosyl-DNA phosphodiesterase 1 (TDP1): qHTS in cells in absence of CPT. DT40 Tdp1-/- hTDP1 cells, no CPT, ATP luminescence, 48 h. AID 686978, 2013. 15% of 420,000 active. Potency, µM (highest dose often 46.2 µM), for inactives: at the top dose activity change, negative = growth inhibition, hits mostly inhibitors; note: potency is the fitted concentration of half-maximal effect; nearly all actives have a fitted effect of over 55% in size
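Growth kinetics read by CellTiter-Glo luminescence after ≥48 hr at 37 °C. Cells: DT40 Tdp1-/- stably carrying human TDP1, 400 per well, compound exposure in the absence of CPT (DMSO vehicle).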
HT1080-NT tox: qHTS for induction of synthetic lethality in tumor cells producing 2HG: qHTS for the HT-1080-NT fibrosarcoma cell line; Potency, µM (highest dose often 46.1 µM), inactives show top-dose activity, negative = less viability, actives largely listed as cytotoxic; 1.6% of 360,000 active; HT-1080-NT fibrosarcoma viability, CellTiter-Glo ATP luminescence, 48 h;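 note: NT is the 2HG producing partner of a matched IDH1 knockdown line; potency is the fitted concentration of half-maximal effect; 0% = DMSO-treated cells and -100% = media-only wells without cells; nearly all actives have a fitted effect of over 55% in size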
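Fibrosarcoma NT cells, 750 per well in 5% FBS RPMI, were exposed to compound for 48 hours. Viability: CellTiter-Glo luminescence.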
An asterisk follows results filed as active; [ ] = remark or other dose. An excerpt weighted towards active compounds, which were near 19% of everything screened. Unless noted, calls come from the whole dose curve; as a rule, active = well fitted curve in the direction sought with a large enough effect; inconclusive = small, poorly fitted or top-dose-only effect, or another doubt; inactive = no such curve, though single readings can be large; an effect the other way counts as inactive or inconclusive. Unless noted, % is set by controls: 0 for no effect and ±100 for the full control effect.

How did Cc1ccc(OCc2cc(C(=O)NCCc3cccnc3)no2)cc1C do in these assays?
TDP1 cell CPT: inconclusive; HT1080 IDH1KD tx: inconclusive; IL-1B inflam inh: 10.2; TDP1 cell noCPT: inconclusive; HT1080-NT tox: inconclusive

Results for CCN1CSC(=S)N(Cc2ccc(OC)cc2)C1 ?
TDP1 cell CPT: 5.17µM*; HT1080 IDH1KD tx: -2.3%; IL-1B inflam inh: 24.8; TDP1 cell noCPT: 4.61µM*; HT1080-NT tox: 1.6%

What do the screens show for `Cc1nc2cc(NC(=O)[C@@H]3C[C@@H](Sc4ccccn4)CN3Cc3cccc(Cl)c3)ccc2s1`?
TDP1 cell CPT: 13.7%[9.04 µM]; TDP1 cell noCPT: -22.1%

Results for CCOC(=O)C1=C(c2ccccc2)c2ccccc2N(S(=O)(=O)C(F)(F)F)C1C(=O)OCC (configuration not stated) ?
TDP1 cell CPT: inconclusive; HT1080 IDH1KD tx: 2.3%; IL-1B inflam inh: -4.4; TDP1 cell noCPT: inconclusive; HT1080-NT tox: 3.6%

How did CCOC(=O)c1c(NC(=O)c2nc(SCC)ncc2Cl)sc2c1CCCC2 do in these assays?
TDP1 cell CPT: 11.2%; TDP1 cell noCPT: 7.0%

What do the screens show for `O=c1[nH]c(N/N=C\c2ccc3c(c2)OCO3)nc2ccccc12`?
TDP1 cell CPT: inconclusive; HT1080 IDH1KD tx: -11.3%; IL-1B inflam inh: -24.3; TDP1 cell noCPT: 23.1µM*; HT1080-NT tox: 1.8%

How did OCC1(CCc2ccccc2)CCN(Cc2cc(Cl)ccc2O)CC1 do in these assays?
TDP1 cell CPT: 4.0%; HT1080 IDH1KD tx: inconclusive; IL-1B inflam inh: -84.8*; TDP1 cell noCPT: -23.6%; HT1080-NT tox: -28.6%

What do the screens show for `Cn1c(=O)c2c(nc(CN3CCN(c4ccccc4)CC3)n2CCCc2ccccc2)n(C)c1=O`?
TDP1 cell CPT: 20.6µM*; HT1080 IDH1KD tx: -1.2%; IL-1B inflam inh: 10.5; TDP1 cell noCPT: 14.6µM*; HT1080-NT tox: 1.6%

What do the screens show for `COc1ccc(C(C)=O)cc1CSC(=N)N`?
TDP1 cell CPT: inconclusive; HT1080 IDH1KD tx: 0.7%; IL-1B inflam inh: -8.6; TDP1 cell noCPT: -25.7%; HT1080-NT tox: 0.3%

Results for O=C(CN1CCN(S(=O)(=O)c2ccc3ccccc3c2)CC1)Nc1ccc(N2CCOCC2)cc1 ?
TDP1 cell CPT: 6.6%; HT1080 IDH1KD tx: -9.8%; IL-1B inflam inh: -6.2; TDP1 cell noCPT: -9.4%; HT1080-NT tox: -4.2%

How did CCOc1ccccc1NC(=O)C1CCN(S(=O)(=O)c2c(C)noc2/C=C/c2ccco2)CC1 do in these assays?
TDP1 cell CPT: inconclusive; TDP1 cell noCPT: 18.4µM*

How did CN(C)S(=O)(=O)c1cccc(C(=O)Nc2cc(S(=O)(=O)N3CCOCC3)ccc2N2CCCC2)c1 do in these assays?
TDP1 cell CPT: inconclusive; HT1080 IDH1KD tx: -0.1%; IL-1B inflam inh: inconclusive; TDP1 cell noCPT: -26.9%; HT1080-NT tox: 2.1%

Results for N#Cc1cccc(NC(=O)N2CCCC3(CCN(C(=O)c4cnccn4)CC3)C2)c1 ?
TDP1 cell CPT: 20.0%; TDP1 cell noCPT: -6.5%

What do the screens show for `C=CCN1C(=O)CSc2ccc(C(=O)NC(C)c3ccccc3)cc21` (configuration not stated)?
TDP1 cell CPT: 1.6%; HT1080 IDH1KD tx: -7.5%; IL-1B inflam inh: 11.0; TDP1 cell noCPT: 9.0%; HT1080-NT tox: 3.0%

Results for CC(C(=O)NCc1cccnc1)c1ccc([N+](=O)[O-])cc1 (configuration not stated) ?
TDP1 cell CPT: -7.6%; HT1080 IDH1KD tx: -2.4%; IL-1B inflam inh: 13.2; TDP1 cell noCPT: -6.0%; HT1080-NT tox: 2.0%

What do the screens show for `CCOc1ccc(-n2cc(-c3ccccc3)c3c(=S)nc[nH]c32)cc1`?
TDP1 cell CPT: 14.6µM*; HT1080 IDH1KD tx: 0.0%; IL-1B inflam inh: 9.2; TDP1 cell noCPT: inconclusive; HT1080-NT tox: inconclusive

How did CCOC(=O)CSc1nc2ccc(Nc3nc(N4CCOCC4)nc(N4CCOCC4)n3)cc2s1 do in these assays?
TDP1 cell CPT: inconclusive; HT1080 IDH1KD tx: inconclusive; IL-1B inflam inh: 17.1; TDP1 cell noCPT: 20.6µM*; HT1080-NT tox: 2.9%

How did Cc1ccccc1NC(=O)c1c(C)oc2ccc(O)c(CN3CCOCC3)c12 do in these assays?
TDP1 cell CPT: 20.6µM*; TDP1 cell noCPT: 23.1µM*

What do the screens show for `Cc1ccc(-c2ocnc2C(=O)Nc2ccccc2NC(=O)c2ccccn2)cc1`?
TDP1 cell CPT: 20.6µM*; HT1080 IDH1KD tx: inconclusive; IL-1B inflam inh: inconclusive; TDP1 cell noCPT: inconclusive; HT1080-NT tox: inconclusive

How did Oc1ccccc1/C=N/n1cnn(Cc2ccccc2Cl)c1=S do in these assays?
TDP1 cell CPT: inconclusive; HT1080 IDH1KD tx: -8.5%; IL-1B inflam inh: -1.1; TDP1 cell noCPT: inconclusive; HT1080-NT tox: -0.5%

What do the screens show for `COc1cc(CCN2C(=O)c3cccc4cccc(c34)C2=O)c(S(=O)(=O)NCCCO)cc1OC`?
TDP1 cell CPT: inconclusive; HT1080 IDH1KD tx: 7.3%; IL-1B inflam inh: 7.5; TDP1 cell noCPT: inconclusive; HT1080-NT tox: 6.7%

Results for COc1ccc(/C=C2/SC(=S)N(CCCC(=O)Nc3ccc(O)cc3)C2=O)cc1 ?
TDP1 cell CPT: inconclusive; HT1080 IDH1KD tx: inconclusive; IL-1B inflam inh: -16.7; TDP1 cell noCPT: inconclusive; HT1080-NT tox: inconclusive

What do the screens show for `Cc1ccc(NC(=O)CN2CCCC2c2cccs2)cc1S(=O)(=O)N1CCCCC1` (configuration not stated)?
TDP1 cell CPT: 18.4µM*; HT1080 IDH1KD tx: inconclusive; IL-1B inflam inh: -9.4; TDP1 cell noCPT: 23.1µM*; HT1080-NT tox: -7.8%[9.24 µM]

Results for Cc1ccc(NC(=O)C2CC(=O)N(C(C)C)C2)cc1C (configuration not stated) ?
TDP1 cell CPT: -15.0%; HT1080 IDH1KD tx: 4.2%; IL-1B inflam inh: -64.6*; TDP1 cell noCPT: -16.6%; HT1080-NT tox: 14.8%

How did C=CCNC(=O)COC(=O)c1cc(S(=O)(=O)N2CCCCC2)ccc1Cl do in these assays?
TDP1 cell CPT: 2.9%; HT1080 IDH1KD tx: -4.5%; IL-1B inflam inh: -0.1; TDP1 cell noCPT: 4.9%; HT1080-NT tox: 8.9%

Results for CC(=O)c1ccc2c(c1)OCCOCCOCCOCCO2 ?
TDP1 cell CPT: 3.0%; HT1080 IDH1KD tx: 5.0%; IL-1B inflam inh: 0.4; TDP1 cell noCPT: -0.7%; HT1080-NT tox: 7.2%

How did CCN(C[C@H]1N[C@@](Cc2ccccc2)(C(=O)OC)[C@H]2C(=O)N(Cc3ccccc3)C(=O)[C@@H]12)S(=O)(=O)c1ccc(C)cc1 do in these assays?
TDP1 cell CPT: 16.4µM*; HT1080 IDH1KD tx: 3.7%; IL-1B inflam inh: -24.6; TDP1 cell noCPT: 20.6µM*; HT1080-NT tox: 15.3%

What do the screens show for `COc1ccc(Nc2ccc([N+](=O)[O-])cc2[N+](=O)[O-])cc1`?
TDP1 cell CPT: 14.7%; HT1080 IDH1KD tx: -2.9%; IL-1B inflam inh: 0.0; TDP1 cell noCPT: -21.0%; HT1080-NT tox: 2.8%

What do the screens show for `CCCCCOc1ccc(/C=C/c2c([N+](=O)[O-])c(=O)n(C)c(=O)n2C)cc1`?
TDP1 cell CPT: 18.4µM*; HT1080 IDH1KD tx: 7.3%; IL-1B inflam inh: -86.5*; TDP1 cell noCPT: 20.6µM*; HT1080-NT tox: 5.5%
